Compound activity as filed in PubChem.
In the library only some 10% were active in any assay of this set; here they are far more common.
FLuc inh-1: inhibitors of firefly (Photinus pyralis) luciferase | P08659 | Potency, µM (highest dose often 115 µM), hits mostly inhibitors | purified P. pyralis luciferase, luminescence, biochemical | actives 2.5% (n = 76,000); note: % is set by controls: 0 for no effect and ±100 for the full control effect; nearly all actives have a fitted effect of over 65% in size
Target sequence (P08659 whole entry, looked up): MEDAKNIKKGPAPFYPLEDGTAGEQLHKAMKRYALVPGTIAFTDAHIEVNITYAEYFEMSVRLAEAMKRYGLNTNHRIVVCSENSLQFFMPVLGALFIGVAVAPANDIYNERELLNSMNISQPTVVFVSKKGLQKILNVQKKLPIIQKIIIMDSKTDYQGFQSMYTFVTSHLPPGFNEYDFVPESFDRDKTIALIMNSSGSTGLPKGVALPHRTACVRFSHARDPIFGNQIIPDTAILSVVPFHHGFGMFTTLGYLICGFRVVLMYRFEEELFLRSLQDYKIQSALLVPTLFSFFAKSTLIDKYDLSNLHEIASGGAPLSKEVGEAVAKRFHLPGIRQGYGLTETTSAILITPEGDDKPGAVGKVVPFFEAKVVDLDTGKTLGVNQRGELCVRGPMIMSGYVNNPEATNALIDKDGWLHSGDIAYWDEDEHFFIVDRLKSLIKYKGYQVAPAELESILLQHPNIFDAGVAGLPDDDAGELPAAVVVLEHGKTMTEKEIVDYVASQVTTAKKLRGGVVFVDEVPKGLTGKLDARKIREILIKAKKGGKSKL
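Cell-free enzyme assay, 10nM P. pyralis luciferase, luciferin and ATP each at 10uM. Inhibition profiled over a 6-point titration, read as luminescence.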
GPT2 inhibitor: inhibitors of human GPT2 alanine aminotransferase | Potency, µM (highest dose often 57.7 µM), without a hit: top-dose activity change, negative = inhibition, usual class: inhibitors | Recombinant GPT2, coupled pyruvate oxidase/HRP Amplex Red fluorescence | AID 1671188 | actives 0.25% (n = 100,000); note: % is set by controls: 0 for no effect and ±100 for the full control effect; nearly all actives have a fitted effect of over 60% in size
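Inhibition is scored from Amplex Red fluorescence generated when pyruvate oxidase and HRP act on pyruvate released by GPT2. Reactions contain 10ng/uL enzyme, 250uM a-KG and 2mM L-alanine and run 30 min at room temperature.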
hNpr1 antagonist: blocks ANP-stimulated signaling of human Npr1 receptor; P16066; HEK293 hNpr1 GloSensor cGMP, ANP-stimulated luminescence; Potency, µM (doses to about 46.3 µM), without a hit: at the top dose activity change, negative = inhibition, hits mostly inhibitors; actives 1.6% (n = 76,000); calls by dose curve; note: % is set by controls: 0 for no effect and ±100 for the full control effect; nearly all actives have a fitted effect of over 60% in size
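Compound pre-incubated 30 min at room temperature on GloSensor-loaded HEK293 cells stably carrying hNpr1 and the pGS-40F cGMP biosensor. Stimulation uses hNppA at 0.1 nM final; luminescence is taken at baseline and 20 min post-agonist.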
HEK cytotox: cytotoxic compounds in HEK 293 cells; HEK 293 viability, ATP luminescence (CellTiter-Glo), 48-72 h; AID 1345083; Potency, µM (titrated, usually from 115 µM), without a hit: at the highest dose activity change, negative = cytotoxicity, actives largely listed as inhibitors; actives 6.6% (n = 94,000); note: % is set by controls: 0 for no effect and ±100 for the full control effect; nearly all actives have a fitted effect of over 60% in size
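CellTiter-Glo luminescence (cellular ATP) was read after 48 or 72 hr of compound exposure at 37 degree Celsius. Cells were HEK 293 plated at 250 cells/well.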
NIH3T3 tox: NIH 3T3 cell cytotoxicity. NIH 3T3 viability, CellTiter-Glo ATP luminescence, 48-72 h. Potency, µM (highest dose often 96.7 µM), for the others: at the top dose activity change, negative = cytotoxicity, usual class: inhibitors. actives 4.3% (n = 94,000). AID 1345082; note: % is set by controls: 0 for no effect and ±100 for the full control effect; nearly all actives have a fitted effect of over 55% in size
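Cells were seeded at 400 per well, treated with pin-transferred compound, and kept 48 or 72 hr at 37 °C before CellTiter-Glo addition and luminescence imaging of cellular ATP.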
FLuc SDR -ATP: stabilizes firefly luciferase without ATP; shares compounds with FLuc inh-1; Purified FLuc-C-HiBiT, Nano-Glo HiBiT luminescence, no ATP; Potency, µM (highest dose often 32.7 µM), inactives show at the highest dose activation (signal gain), hits mostly activators; actives 7.8% (n = 1,300); AID 1963318; note: nearly all actives have a fitted effect of over 55% in size
FLuc SDR ATP: firefly luciferase binding stabilization, ATP added | purified FLuc-C-HiBiT + ATP, HiBiT complementation luminescence | actives 8.7% (n = 1,300) | shares compounds with FLuc inh-1 | AID 1963319 | Potency, µM (highest dose often 32.7 µM), for the others: at the top dose activation (gain of signal), most hits filed as activators;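 note: signal reports ligand binding via conformational change of the enzyme rather than luciferase catalysis; % of control where 0% means no effect; nearly all actives have a fitted effect of over 55% in size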
FLuc inh-2: inhibitors of firefly luciferase enzymatic activity. purified FLuc-C-HiBiT enzyme, luciferin luminescence. actives 42% (n = 1,300). AID 1963320. Potency, µM (series often up to 32.7 µM), inactives show at the top dose activity change, negative = inhibition, usual class: inhibitors. shares compounds with FLuc inh-1; note: % is set by controls: 0 for no effect and ±100 for the full control effect; nearly all actives have a fitted effect of over 70% in size
* hit, by the source's call; i = inactive; ? = inconclusive; · = no result shown; [ ] = remark or other dose. Unless noted, calls come from the whole dose curve; as a rule, active = well fitted curve in the direction sought with a large enough effect; inconclusive = small, poorly fitted or top-dose-only effect, or another doubt; inactive = no such curve, though single readings can be large; an effect the other way counts as inactive or inconclusive. Potency is the fitted concentration of half-maximal effect.

SMILES	FLuc inh-1	GPT2 inhibitor	hNpr1 antagonist	HEK cytotox	NIH3T3 tox	FLuc SDR -ATP	FLuc SDR ATP	FLuc inh-2
CCOc1ccc(C(=O)Nc2cc(-c3nc4ccccc4s3)ccc2OC)cc1	·	·	·	·	·	17%	9%	-5%
COc1ccc(Nc2cc3c(cn2)NCCN(Cc2ccccc2)C3)cn1	i	?	0%[70.6 µM]	?	?	·	·	·
Cn1nc(C(=O)NCC23CCCC=C2NC(=O)CC3)c2ccccc21 (stereo not given)	i	2%	1%	2%	-19%	·	·	·
COc1ccc(-c2cc(N3CCCC(NC(=O)c4cccc5[nH]ccc45)C3)n[nH]2)cc1 (stereo not given)	14µM*	?	-25%	45µM*	35µM*	14%	7%	?
COc1ccc(-c2nn(-c3ccccc3C)c(OC(C)=O)c2-c2ccc(NC(C)=O)cc2)cc1OC	i	i	-3%	?	-21%	·	·	·
Cc1cccc(OCCc2noc(C3CCN(C(=O)CN4CCCC4=O)C3)n2)c1 (stereo not given)	·	i	·	-4%	-20%	·	·	·
COc1ccc(-c2nc3ccccc3s2)cc1NC(=O)COc1cccc(C)c1	·	·	·	·	·	15%	8%	-13%
COCCNC(=O)C(NC(=O)c1ccc(OC)cc1)C1CCN(C(=O)c2ccccc2)CC1 (stereo not given)	i	-5%	-1%	i	i	·	·	·
CN1CCOc2nc(-c3ccc(Oc4ccccc4)cc3)ncc2C1=O	4.5µM*	-9%[88.5 µM]	25µM*	?	?	21%[49.3 µM]	19%[49.3 µM]	?
COc1cccc(-c2cc3c(=O)n(CCNC(=O)C4CCN(C(C)=O)CC4)ccn3n2)c1	14µM*	i	6%	i	-5%	?	?	?
O=C(Nc1cccc(F)c1)C1CCN(C(=O)c2ncn3c2COC(c2ccccc2)C3)CC1 (stereo not given)	1µM*	i	?	6%	-1%	10%	0.99µM*	0.88µM*
O[C@@H]1C[C@@H](c2nnc3n2CCN(Cc2cccc(F)c2)C3)N(Cc2cccnc2)C1	i	i	0%	2%	-9%	·	·	·
O=C1c2c(nc(COc3cccc(N4CCOCC4)c3)n2Cc2ccccc2)NCCN1CC1CC1	i	i	5%	?	?	·	·	·
CC(=O)NC1CCN(c2nccc(Nc3ccccc3F)n2)CC1	·	1%[88.5 µM]	·	?	?	·	·	·
Cc1ccn(CC(=O)N2CCCCCCNC(=O)[C@@H]3CCCC[C@@H]32)n1	i	i	1%	5%	-18%	·	·	·
O=C(Cc1c[nH]c2ncc(-c3cccc(CO)c3)cc12)NCc1cccnc1	i	3%[88.5 µM]	-9%[70.6 µM]	-22%[172 µM]	?	·	·	·
CCNc1cc(N2CCC(CCC(=O)Nc3ccc4c(c3)OCCO4)CC2)ncn1	7.9µM*	-27%	-28%	?	?	18%	19%	?
O=C(C1CCCC1)N1CCC(Oc2cnc3c(ccn3-c3cncnc3)c2)CC1	i	0%[88.5 µM]	1%[70.6 µM]	?	?	·	·	·
N#Cc1cccnc1N1CCCC(CO)(CCCc2ccccc2)C1 (stereo not given)	i	1%	-3%	?	?	·	·	·
CC(c1ccccn1)N(C)Cc1ccc(S(C)(=O)=O)cc1 (stereo not given)	i	-11%	3%	i	0%	·	·	·
O=C(NC[C@H]1OC[C@@H](NC2CCCCC2)[C@@H]1O)c1ccccc1	i	i	-1%[70.6 µM]	i	i	·	·	·
COc1ccc(-c2noc([C@@H]3C[C@@H](O)CN3Cc3cccs3)n2)cc1	14µM*	0%[88.5 µM]	-14%[70.6 µM]	-22%[172 µM]	-36%[174 µM]	10%[49.3 µM]	9%[49.3 µM]	?
Cc1oc(C(O)c2ccccc2F)nc1C(=O)Nc1ccc(N2CCOCC2)cc1 (stereo not given)	10µM*	i	-2%[70.6 µM]	?	-25%[138 µM]	?	?	16µM*
O=C(c1ccc(F)cc1)N1CCC2(CC1)Cc1ccccc1NC2=O	i	-4%[88.5 µM]	-1%[70.6 µM]	-47%[172 µM]	-15%[138 µM]	·	·	·
Cc1ccccc1C(=O)N1CCCC(C(=O)N2CCC(c3nc4ccncc4[nH]3)CC2)C1 (stereo not given)	·	-9%	·	1%	-12%	·	·	·
Cc1ccc(-n2nc(C)c([C@@H]3C=C[C@@H](NC(=O)COCC(=O)O)C3)c2C)cc1Cl	35µM*	-22%[88.5 µM]	0%[70.6 µM]	-20%[172 µM]	-23%[174 µM]	10%[49.3 µM]	9%[49.3 µM]	-1%[49.3 µM]
